# Assay outcomes deposited in PubChem by National Center for Advancing Translational Sciences (NCATS).
# Shown are actives, neighbours in structure and some others; about 1.3% of the full set was active somewhere.
# Six1-Eya2 inh = Six1/Eya2 interaction inhibition; Q15475+O00167; AlphaScreen GST-Six1/His-Eya2 binding, biochemical; active compounds read low; activity change, % (no concentration beside the values); hit rate 0.56% among 360,000
# Target sequence (O00167 whole entry, looked up): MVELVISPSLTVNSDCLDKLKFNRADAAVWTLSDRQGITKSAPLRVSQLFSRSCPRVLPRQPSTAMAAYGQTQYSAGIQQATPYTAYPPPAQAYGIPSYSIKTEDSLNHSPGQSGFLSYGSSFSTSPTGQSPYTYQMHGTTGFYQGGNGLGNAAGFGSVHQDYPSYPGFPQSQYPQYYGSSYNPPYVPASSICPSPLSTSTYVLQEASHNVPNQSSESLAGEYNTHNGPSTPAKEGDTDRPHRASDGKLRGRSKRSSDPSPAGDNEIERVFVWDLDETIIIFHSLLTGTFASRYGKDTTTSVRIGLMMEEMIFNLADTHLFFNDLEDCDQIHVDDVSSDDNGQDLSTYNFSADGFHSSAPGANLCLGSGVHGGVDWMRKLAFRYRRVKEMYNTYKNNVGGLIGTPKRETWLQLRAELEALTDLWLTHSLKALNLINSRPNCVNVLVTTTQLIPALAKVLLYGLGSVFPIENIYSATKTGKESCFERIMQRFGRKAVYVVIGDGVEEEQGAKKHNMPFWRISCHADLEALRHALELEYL
# Target sequence (Q15475 whole entry, looked up): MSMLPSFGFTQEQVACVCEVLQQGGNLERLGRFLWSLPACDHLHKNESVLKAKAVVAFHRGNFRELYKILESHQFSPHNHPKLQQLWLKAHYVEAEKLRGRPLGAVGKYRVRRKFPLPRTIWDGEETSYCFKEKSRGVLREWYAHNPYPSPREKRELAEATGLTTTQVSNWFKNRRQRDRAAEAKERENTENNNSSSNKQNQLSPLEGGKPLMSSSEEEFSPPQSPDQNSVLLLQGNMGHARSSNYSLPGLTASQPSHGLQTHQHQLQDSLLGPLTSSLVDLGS
#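 Six1/Eya2 binding was read as AlphaScreen signal after compounds were pinned into GST-Six1 plus His-tagged Eya2 (5X stock 250/500 nM) in pH 8.0 Tris/NaCl/TCEP buffer, beads added, then incubated 1 h, 37 C, dark.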
# pAkt inh = Akt phosphorylation inhibition; hit rate 0.32% among 360,000; Neuro2A IGF-stimulated pAkt S473 HTRF, 20 min; active compounds read low; activity change, % for hits at 50 µM; in the data active means activity change below about -80%; inconclusive means mostly about -51% to -80%
#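 Neuro2A cells (4,500/well, DMEM with 0.5% FBS) were treated with compound at a single 50 µM final concentration, stimulated with 6 nM IGF for 20 min at 37 °C, and lysed. Phospho-Akt Ser473 was read by HTRF as 665/615 ratio ×10^4.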
# CtBP-E1A blk = inhibitors of CtBP/E1A interaction | AlphaScreen GST-E1A/His-CtBP binding, 1536-well; active compounds read low | activity change, % (test concentration not listed) | hit rate 0.49% among 340,000
#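 Steps: dispense buffer (Tris pH 8.0, NaCl 300 mM, TCEP 1 mM, BSA, Tween 20); add 5X protein mix (GST-E1A, His-CtBP, 125 nM each); pin 23 nL compound; 2 h at 37 °C, dark; add 5X beads (50 ug/mL); 1 h; read.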
# CCT modulator = changes cytosolic chaperonin activity | purified chaperonin ATPase assay, HTRF ADP detection, 30 min | activity change, % (no concentration beside the values), hits read low | hit rate 0.3% among 360,000; in the data active means activity change below about -30%
#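 TRiC (40 or 20 nM final, by batch activity) in 30 mM Tris pH 7.4, 100 mM KCl, 5 mM MgCl2, 1 mM DTT was treated with compound at 76 uM single dose, then 10 uM ATP, 30 min at 37 °C. ADP was read by HTRF Transcreener.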
# * marks the source's active call; other numbers are inactive results; i = inactive; ? = inconclusive; . = no result shown; ! = not active in a repeat. Unless noted, no stated cut-off is given here; in the data, active means activity change below about -65%; inconclusive means mostly about -30% to -63%; inactive means weaker than that. On the % scale 0 is the no-effect control and ±100 the full control effect.
SMILES,Six1-Eya2 inh,pAkt inh,CtBP-E1A blk,CCT modulator
COCc1cccc(-c2csc(C(C)(NC(C)=O)c3ccccc3)n2)c1 (stereo not given),31,.,-17,0
O=C(CC1CC2CCC1C2)Nc1nc(-c2ccccn2)cs1 (stereo not given),?,i,?,-3
Cc1cccc(OCC(=O)NCC(=O)N/N=C/c2cc(Br)ccc2OCc2ccccc2)c1,5,i,6,1
COC(=O)c1ccccc1NC1=C/C(=N\S(=O)(=O)c2cccs2)c2ccccc2C1=O,-84*!,i,?,-1
O=C(CCN1C(=O)/C(=C/c2ccco2)SC1=S)Nc1ccc(O)cc1C(=O)O,-68*,i,0,-5
CCCc1cc(=O)n2[nH]c(C)c(-c3ccccc3OC)c2n1,0,i,-1,-2
Cc1csc(NC(=O)CCC(=O)N(CC(=O)NC2CCCCC2)c2ccccc2)n1,10,i,3,-1
COc1ccccc1NC(=O)CCC(=O)Nc1cc(OC)c(NC(=O)c2cccs2)cc1OC,-95*,i,-93*,1
Cc1cccc(N2CCN(C(C(=O)NCc3ccccc3)c3ccc(F)cc3)CC2)c1C (stereo not given),-10,i,2,.
CC(=O)Nc1ccc(N(C)C)cc1[N+](=O)[O-],-9,-109%*,-21,0
COc1ccc(C2C(C(=O)OCC3CCCO3)=C(C)NC3=C2C(=O)CC(c2ccco2)C3)cc1O (stereo not given),-4,-113%*,-10,-3
CCc1ccccc1Nc1nn2c(=O)c3ccc(C(=O)NCc4ccccn4)cc3nc2s1,?,i,-79*,0
O=C(COC(=O)/C=C/c1ccccc1)NC1CCS(=O)(=O)C1 (stereo not given),0,i,.,1
O=C(Nc1nccs1)c1cccc(S(=O)(=O)N2CCOCC2)c1,-10,-114%*,-4,-3
O=C(/C=C/c1ccc(F)cc1)NC(=S)NNC(=O)c1cnccn1,-90*,i,-81*,-5
Cc1ccc(C)c(Cn2nnc3c(=O)[nH]c(C4CCCN(C(=O)CC(C)C)C4)nc32)c1 (stereo not given),0,i,-7,1
COc1ccc(CCC(=O)Nc2cc(Cl)ccc2N2CCN(C)CC2)cc1,-1,-107%*,-2,-1
Cc1c(C(=O)Nc2ccc(Cl)cc2)c2ccccn2c1C(=O)c1ccc(F)cc1,8,-110%*,11,-2
O=c1cc(-c2ccccc2)[nH]c2nc3ccccc3n12,1,-107%*,2,1
Cc1ccnc2nc(C(=O)Nc3nc(-c4ccccn4)cs3)nn12,-92*,i,-85*,-5
COc1ccc(NC(=O)c2ccc(NC3=NC4CS(=O)(=O)CC4S3)cc2)cc1 (stereo not given),0,i,-5,-2
COC(=O)C1CCN(C(=O)C2CCC(=O)N(CCc3cccc(F)c3)C2)CC1 (stereo not given),0,i,2,-1
COc1ccc(CNC(=O)CCCCCNc2nc(=S)[nH]c3ccccc23)cc1,?,i,?,3
O=C(N/N=C/c1cc2c(cc1Br)OCO2)c1ccccn1,6,i,2,-2
COc1cc(NS(=O)(=O)c2ccc(NC(=S)NC(=O)c3ccc(F)c(F)c3)cc2)nc(OC)n1,-5,i,-5,1
SMILES,Six1-Eya2 inh,pAkt inh,CtBP-E1A blk,CCT modulator
O=C(NCc1ccncc1)c1csc([C@@H]2C[C@H](O)[C@@H](CO)O2)n1,36,i,-3,-1
CCOC(=O)CCc1c(C)c2c(C)nn(-c3ccccc3)c2[nH]c1=O,-2,i,-8,-34*
Cc1ccn(CC(=O)N2CCCC(N3CCN(Cc4ccc5c(c4)OCO5)CC3)C2)n1 (stereo not given),6,i,5,-5
CCN(CC)c1ccc(/C=N/NC(=O)c2ccc3nc[nH]c3c2)c(O)c1,?,i,-75*,-2
O=C(NNc1ccccn1)C(=O)NNS(=O)(=O)c1ccc(F)cc1,-90*,i,-92*,2
CCCCCCN1CCN(C2CN(Cc3cn(Cc4ccccc4)nn3)S(=O)(=O)C2)CC1 (stereo not given),9,i,-8,-32*
CN(CC1CCCO1)S(=O)(=O)c1ccc(C(=O)Nc2nc(-c3ccccn3)cs2)cc1 (stereo not given),?,i,-92*,0
Cc1c(Cl)cccc1NC(=O)NN1CCN(C)CC1,-16,i,0,1
Cc1cc(C)nc(/N=C(\N)Nc2ccc(OCCC(C)C)cc2)n1,-10,i,-9,1
Cc1cc(C)cc(N2C(=O)C3C4C=CC(C4)C3C2=O)c1 (stereo not given),1,-104%*,5,-3
CCN1CCN(C(=O)c2ccc3c(=O)n(CCc4ccccc4)c(=O)[nH]c3c2)CC1,-6,i,6,2
Cc1c(F)cccc1NC(=O)c1ccc2c(c1)CCN2S(C)(=O)=O,-12,i,-7,0
C=CS(=O)(=O)N(Cc1ccc(Cl)c(Cl)c1)C[C@@H](O)CO,1,i,7,0
COc1ccc(C(=O)C(C)C(C)=O)c(OCc2ccccc2)c1OC (stereo not given),14,i,-10,-3
O=C(N/N=C/c1cccc2nccnc12)c1ccccc1O,-89*,i,-76*,1
C/C=C(\C)C(=O)NCCN1C2=NC[C@H](C(C)C)N2C[C@H]1Cc1ccc(O)cc1,4,i,-7,0
COc1cc(C)c(Cl)cc1S(=O)(=O)NCc1ccccn1,-1,i,3,3
Cc1ccc2nc(Nc3nc(C)cc(-c4ccccc4)n3)[nH]c(=O)c2c1,-4,i,0,1
c1cc(-c2ccsc2)n2cnnc2c1,-1,i,-1,1
CCOCCn1c(C)c(C(=O)OCC)c2cc(O)c3ccccc3c21,-17,i,-1,-2
CN(C)S(=O)(=O)c1cccc(NC(=S)N/N=C/c2ccc(O)c(O)c2O)c1,-93*,i,-97*,-1
C=CCn1c2ccccc2c2nnc(SCC(=O)O)nc21,-15,i,-4,-43*
Cc1ccc(C)c(S(=O)(=O)NCCCN2CCOCC2)c1,4,i,11,-1
CCOC(=O)CN1N=C(/C=C/c2ccccc2)CCC1=O,-6,i,-3,-48*
Cc1c(C(=O)OCC(=O)c2c(N)n(CC(C)C)c(=O)n(C)c2=O)oc2ccccc12,5,i,2,-1
Cc1ccn2c(NC3CCCC3)c(-c3ccccn3)nc2c1,-66*,i,-80*,-93*
CCCS(=O)(=O)NC(=O)C1(C)CCCN(C(=O)c2cc(-c3cccs3)oc2C)C1 (stereo not given),10,i,-15,0
O=C(CNC(=O)C1COc2ccccc2O1)N/N=C/c1ccc(O)cc1O (stereo not given),-88*,i,-88*,-10
